From PubChem BioAssay AID1159580 (chemical genetic matrix, 2015)
Where “and” joins values, the source holds several entries; their conditions need not be identical. Equal values may be shown once. In all, about 5,500 compounds went through this assay and about 2,000 (36%) were called active. Not shown: some 18% with an inconclusive outcome. Cut-off read from the data, not from the text of the source: active = normalized growth mostly below about 0.91 (no sharp cut-off); inconclusive = no clear call, values can overlap the other calls; inactive = mostly above about 0.92. This is one part of the list.

Experiment: chemical genetic growth profiling, strain panel (AID 1159580);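 note: tested at 20 µM; growth read once vehicle control cultures reached saturation at 30 °C; 1 = growth at the plate median or of vehicle wells; lower values mean less growth of the strain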
Conditions: S. cerevisiae deletion strains, growth OD

Measured: normalized growth

Cc1cccc(C)c1OCC(C)N (stereo not drawn)
inactive: locus YAL013W, strain DEP1, hits give low values 0.993 | locus YAL021C, strain ccr4, hits give low values 0.986 | locus YAL026C, strain drs2, hits give low values 1.01 | locus YAL030W, strain snc1, hits give low values 1 | locus YAL040C, strain CLN3, hits give low values 0.998 | locus YBL061C, strain skt5, hits give low values 1 | locus YBR009C, strain hhf1, hits give low values 1.01 | locus YBR021W, strain FUR4, hits give low values 0.997 | locus YBR023C, strain chs3, hits give low values 1 | locus YBR171W, strain sec66, hits give low values 1.02 | locus YBR229C, strain ROT2, hits give low values 0.998 | locus YBR231C, strain swc5, hits give low values 1.02 | locus YBR279W, strain paf1, hits give low values 1.01 | locus YCL011C, strain gbp2, hits give low values 1 | locus YCL016C, strain dcc1, hits give low values 1.01 | locus YCL029C, strain bik1, hits give low values 0.987 | locus YCL061C, strain MRC1 (second series), hits give low values 0.997 | locus YCL061C, strain MRC1, hits give low values 1.01 | locus YCL069W, strain vba3, hits give low values 1.01 | locus YCR088W, strain abp1, hits give low values 1 | locus YDL005C, strain med2, hits give low values 1.01 | locus YDL035C, strain GPR1, hits give low values 1 | locus YDL040C, strain nat1, hits give low values 1.01 | locus YDL074C, strain BRE1, hits give low values 1.05 | locus YDL101C, strain DUN1, hits give low values 1.02 | locus YDL134C, strain PPH21, hits give low values 0.983 | locus YDL185W, strain tfp1, hits give low values 0.95 | locus YDL192W, strain arf1, hits give low values 0.991 | locus YDR001C, strain nth1, hits give low values 1 | locus YDR069C, strain doa4, hits give low values 1.01 | locus YDR101C, strain arx1, hits give low values 0.996 | locus YDR137W, strain rgp1, hits give low values 1.01 | locus YDR159W, strain sac3, hits give low values 1.01 | locus YDR162C, strain NBP2, hits give low values 0.979 | locus YDR195W, strain ref2 0.998 | locus YDR297W, strain sur2, hits give low values 1.01 | locus YDR318W, strain mcm21, hits give low values 0.99 | locus YDR334W, strain swr1, hits give low values 1.01 | locus YDR335W, strain msn5, hits give low values 1.01 | locus YDR363W, strain ESC2, hits give low values 0.97 | locus YDR388W, hits give low values 1.01 | locus YDR392W, strain spt3, hits give low values 1.01 | locus YDR502C, strain sam2, hits give low values 1 | locus YEL003W, strain gim4, hits give low values 1.01 | locus YEL037C, strain rad23, hits give low values 0.992 | locus YEL061C, strain CIN8 (second series), hits give low values 1 | locus YEL061C, strain CIN8, hits give low values 0.991 | locus YER002W, strain NOP16, hits give low values 1.01 | locus YER015W, strain faa2, hits give low values 1.02 | locus YER016W, strain bim1, hits give low values 1.01 | locus YER110C, hits give low values 0.98 | locus YER111C, strain swi4, hits give low values 1.02 | locus YER155C, strain BEM2 (second series), hits give low values 1.02 | locus YER155C, strain BEM2, hits give low values 0.999 | locus YER167W, strain BCK2, hits give low values 1.01 | locus YFR010W, strain ubp6, hits give low values 1.02 | locus YGL078C, strain dbp3, hits give low values 0.977 | locus YGL086W, strain mad1, hits give low values 1.01 | locus YGL167C, strain pmr1, hits give low values 1 | locus YGL173C, strain kem1, hits give low values 1.02 | locus YGL227W, strain vid30, hits give low values 1.01 | locus YGL240W, strain doc1, hits give low values 1.02 | locus YGL248W, strain PDE1, hits give low values 1.01 | locus YGL253W, strain hxk2, hits give low values 1.01 | locus YGR135W, strain pre9, hits give low values 0.975 | locus YGR252W, strain gcn5, hits give low values 1.01 | locus YHR013C, strain ard1, hits give low values 1.01 | locus YHR027C, strain rpn1, hits give low values 1.01 | locus YHR030C, strain SLT2, hits give low values 0.977 and 0.988 | locus YHR079C, strain IRE1 (second series), hits give low values 0.983 | locus YHR079C, strain IRE1, hits give low values 0.994 | locus YHR094C, strain hxt1, hits give low values 0.999 | locus YHR129C, strain ARP1, hits give low values 0.999 | locus YHR142W, strain chs7, hits give low values 1 | locus YHR200W, strain rpn10, hits give low values 0.973 | locus YIL066C, strain RNR3, hits give low values 1.01 | locus YIL073C, strain SPO22, hits give low values 0.862 | locus YIL125W, strain kgd1, hits give low values 0.995 | locus YIR030C, strain dcg1, hits give low values 0.987 | locus YJL092W, strain hpr5, hits give low values 1.01 | locus YJL095W, strain BCK1 (second series), hits give low values 1 | locus YJL095W, strain BCK1, hits give low values 1.05 and 0.977 | locus YJL115W, strain asf1, hits give low values 1.01 | locus YJL129C, strain trk1, hits give low values 1.02 | locus YJL134W, strain LCB3, hits give low values 0.987 | locus YJL154C, strain vps35, hits give low values 1.01 | locus YJL164C, strain tpk1, hits give low values 1.01 | locus YJL166W, strain qcr8, hits give low values 1 | locus YJL168C, strain set2, hits give low values 0.997 | locus YJL187C, strain SWE1 (second series), hits give low values 1.01 | locus YJL187C, strain SWE1, hits give low values 1 | locus YJR043C, strain POL32, hits give low values 1 | locus YJR066W, strain TOR1, hits give low values 0.96
